Screening results (PubChem)
PI4K2A inh: qHTS for small molecular inhibitors of PI4K2A; Phosphatidylinositol 4-kinase type 2-alpha (Homo sapiens), Q9BTU6; hit rate 0.13% among 420,000; purified PI4K2A, ADP-Glo luminescence, 1 h; active compounds read low; activity change, negative = inhibition, % at 76.9 µM; in the data active = activity change below about -50%; inconclusive = mostly about -30% to -49%;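 also: -100% = wells without enzyme as full effect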
Target sequence (Q9BTU6 whole entry, looked up): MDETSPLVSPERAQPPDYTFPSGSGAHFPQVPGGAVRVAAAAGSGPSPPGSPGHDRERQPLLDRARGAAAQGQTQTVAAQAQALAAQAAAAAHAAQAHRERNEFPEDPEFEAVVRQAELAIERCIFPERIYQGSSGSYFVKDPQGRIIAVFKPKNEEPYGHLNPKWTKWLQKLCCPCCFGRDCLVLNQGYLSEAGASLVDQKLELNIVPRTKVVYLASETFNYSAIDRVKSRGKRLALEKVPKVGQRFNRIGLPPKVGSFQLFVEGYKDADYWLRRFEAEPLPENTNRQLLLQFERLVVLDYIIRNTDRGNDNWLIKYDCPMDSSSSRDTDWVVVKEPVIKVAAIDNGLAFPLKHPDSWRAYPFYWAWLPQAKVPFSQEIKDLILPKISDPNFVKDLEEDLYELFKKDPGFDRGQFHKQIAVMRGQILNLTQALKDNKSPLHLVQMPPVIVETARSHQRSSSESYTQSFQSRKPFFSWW
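ADP-Glo luminescence measured ADP generated by PI4K2A enzyme (4 ug/mL before mixing) with 1.2 mM PI substrate (pre-mix) and 300 microM ATP (pre-mix). Tris pH7.5 buffer with MgCl2, Triton X-100; 1 h reaction at ambient temperature.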
GALK inh: qHTS Assay for Inhibitors of Human Galactokinase (GALK). Potency, µM (highest dose often 57.5 µM), without a hit: at the highest dose activity change, negative = inhibition, usual class: inhibitors. Purified GALK, Kinase-Glo residual ATP luminescence. hit rate 0.007% among 270,000. P51570; also: potency is read from the fitted curve at half-maximal effect
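Luminescence from leftover ATP (Ultra-Glo luciferase/luciferin) served as read-out after a 1 h room-temperature reaction of 5 nM GALK with 35 uM ATP and 100 uM galactose.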
Giardia killer: Small Molecules that selectively kill Giardia lamblia: qHTS | Giardia lamblia trophozoite viability | activity change, % at 7.66 µM, hits read low | hit rate 0.15% among 340,000; in the data active = activity change below about -80%; inconclusive = between about -30% and that limit;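 also: parasites exposed to compound for two days anaerobically before the ATP read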
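Trophozoite viability was measured as ATP-dependent luminescence, read 15-30 min after reagent addition. Before that, parasites at 100 cells/well were exposed to compounds for 48 h, anaerobically, at 37 deg C.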
Coupling enz: qHTS Assay for Inhibitors of Fructose-1,6-bisphosphate Aldolase from Giardia Lamblia: Coupling assay counterscreen; AID 2472, 2010; hit rate 0.67% among 290,000; activity change, negative = inhibition, % at 58.2 µM, hits read low; coupling enzyme system counterscreen, AmpLite Red fluorescence; in the data active = activity change below about -30%
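Counterscreen of the coupled detection system alone, without aldolase: glyceraldehyde-3-phosphate coupling enzymes plus AmpLite Red readout. Compounds at 57.5 uM final, 10 min RT preincubation, 20 min RT reaction, fluorescence 525/598 nm.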
TrxR1 substrate: qHTS Assay for Substrates of Mammalian Selenoprotein Thioredoxin Reductase 1 (TrxR1): qHTS; purified TrxR1 substrate turnover, NADPH consumption readout; Potency, µM (highest dose often 114 µM), inactives show at the top dose activity change, negative = substrate turnover; hit rate 0.01% among 390,000; AID 588456, 2011; also: potency is read from the fitted curve at half-maximal effect; nearly all actives have a fitted effect of over 50% in size
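Rat TrxR1, dispensed at 90 nM, was prereduced with 400 uM NADPH (final) for 5 min at ~22 deg C, then incubated with compound 15 min before 400 uM selenite. A first-read NADPH fluorescence drop versus no-compound background flagged substrates.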
TrxR1 inh: qHTS Assay for Inhibitors of Mammalian Selenoprotein Thioredoxin Reductase 1 (TrxR1): qHTS. hit rate 1% among 390,000. recombinant rTrxR1, NADPH fluorescence consumption, selenite substrate. Potency, µM (series often up to 114 µM), inactives show at the top dose activity change, negative = inhibition, most hits filed as inhibitors. Thioredoxin reductase 1, cytoplasmic (Rattus norvegicus), O89049; also: potency is read from the fitted curve at half-maximal effect; nearly all actives have a fitted effect of over 65% in size
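Rat TrxR1 (90 nM in the dispensed reagent) was pre-reduced with 400 uM NADPH for 5 min at room temperature, then incubated with compound for 15 min. After 400 uM selenite was added, NADPH fluorescence (Ex 340/Em 450 nm) was followed for 8 min.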
* = called active by the depositor; ? = inconclusive; nt = no result shown; ! = repeats disagree; [ ] = another dose, or the depositor's remark. Sampled rows, rich in hits. Any-hit rate of the full collection: about 1.5%. Unless noted, calls follow the shape of the dose curve; as a rule, active = well fitted curve in the direction sought with a large enough effect; inconclusive = small, poorly fitted or top-dose-only effect, or another doubt; inactive = no such curve, though single readings can be large; an effect the other way counts as inactive or inconclusive. Unless noted, % is scaled to controls: 0 for no effect and ±100 for the full control effect.

SMILES | PI4K2A inh | GALK inh | Giardia killer | Coupling enz | TrxR1 substrate | TrxR1 inh
CCCCC(CC)CNC(=O)c1ccc(Cn2c(=O)[nH]c3cc(OC)c(OC)cc3c2=O)cc1 (centres undefined) | 1 | nt | nt | nt | 3% | 25%[2.29 µM]
COC(=O)C1C2C=CC3(CN(CC4CCCO4)C(=O)C13)O2 (centres undefined) | -5 | 1% | 17 | -79* | 2% | -11%
CCCCS/C(=C(/C#N)C(N)=O)c1cc2c([nH]1)CCCC2 | 7 | 0% | 10 | 1 | -13% | 45µM*
O=C1CC(Nc2ccc(N3CCOCC3)cc2)C(=O)N1Cc1ccccc1 (centres undefined) | -6 | 0% | -11 | 2 | 5% | ?
COc1ccc(N2CCN(C3CC(=O)N(C)C3=O)CC2)cc1 (centres undefined) | 8 | -2% | 17 | 2 | -1% | 1%
CN1c2ccccc2C(C)(C)C12C=Nc1c(ccc3ccccc13)O2 (centres undefined) | ? | -2% | 11 | -78* | -2% | -9%
O=[N+]([O-])c1cccc(C([O-])=C(C(=S)Nc2cccc3ccccc23)[n+]2ccccc2)c1 | -8 | nt | -3 | nt | 3% | -6%
COc1ccc(OC)c2[nH]c(=O)c(CCNS(=O)(=O)c3ccc(Cl)cc3)cc12 | 10 | 3% | -13 | -33* | 7%[57.1 µM] | 3%
COC(=O)N1C(=O)[C@@](c2ccc(OC)cc2)(C(C)C)N1C(=O)OC | 9 | nt | 14 | 1 | 4%[57.1 µM] | 28µM*
COc1ccccc1N1C(=O)N(C(C)=O)C2C1Nc1ccccc1N2C (centres undefined) | -2 | 5% | 17 | -40* | 11% | -15%
CCCC1CCC2(CCC(=O)N2CCOC)CC1 (centres undefined) | 1 | nt | nt | nt | nt | nt
O=C1/C(=C/c2ccco2)N=C(N2CCCCC2)N1c1ccccc1 | -1 | 0% | -11 | 2 | -13% | 71µM*
CCCCC(CC)CNC(=O)CC(C)OC(=O)CCC(=O)O (centres undefined) | 1 | nt | nt | nt | nt | nt
FC(F)(F)c1cccc(-c2nc3nc(Cl)c(Cl)nc3[nH]2)c1 | -2 | -3% | -13 | -36* | 56%[57.1 µM] | 15%[2.29 µM]
O=c1cc(CO)oc(C(Nc2ccccn2)c2cccc(F)c2)c1O (centres undefined) | -5 | -2% | 8 | -15 | -2% | 20µM*
Cc1ccc(-n2cc(C(=O)OCc3ccc(Cl)cc3)c3ccccc3c2=O)cc1 | 1 | nt | nt | nt | -3%[57.1 µM] | -3%[57.1 µM]
CC1=CC(=O)C(C(C)C)=C/C1=N/OC(=O)c1cccc([N+](=O)[O-])c1 | -4 | 0% | -7 | -14 | 7% | 13µM*
COc1ccc2cc3cc(C(=O)NCCN4CCN(c5ccccc5F)CC4)oc3nc2c1 | 0 | -5% | 13 | -2 | 361% | -106%
COc1cc(OC)nc(-n2ncc(Br)c(Br)c2=O)n1 | -7 | nt | 15 | -2 | 6% | 3.5µM*
CCOC(=O)c1ccc(NC(=O)CC2C(=O)N(c3ccc(F)cc3)C(=O)N2Cc2ccc3c(c2)OCO3)cc1 (centres undefined) | 0 | nt | nt | nt | -4% | 17%
COc1ccc(OC)c(/C=N/c2oc(-c3ccco3)c(-c3ccco3)c2C#N)c1 | -13 | -1% | 0 | -44* | -1%[57.1 µM] | ?
Cc1cccc(NC(=O)Cn2nc(-c3ccccc3)c3cnc4ccccc4c32)c1 | -4 | nt | nt | nt | -3%[57.1 µM] | 22%[57.1 µM]
CN1CCN(c2oc(/C=C/c3ccc(F)cc3)nc2C#N)CC1 | 1 | nt | nt | nt | 325% | ?
COc1ccc(-c2cc(N)n(S(=O)(=O)c3c(F)c(F)c(F)c(F)c3F)n2)cc1OC | 18 | 2% | 11 | 8 | 0% | 2.8µM*
COC(=O)c1ccc(-n2c(CCC(=O)O)ccc2-c2ccc(C)cc2)cc1 | 4 | 4% | ? | 17 | 5% | 45µM*
SMILES | PI4K2A inh | GALK inh | Giardia killer | Coupling enz | TrxR1 substrate | TrxR1 inh
COc1ccc(C(C)=O)cc1CSc1nc2cc(C(=O)O)ccc2c(=O)n1Cc1ccccc1 | -1 | 1% | 2 | 15 | -3% | 28µM*
O=[N+]([O-])c1ccc(-c2ccn[nH]2)o1 | -3 | 3% | -85* | 0 | 2%[57.1 µM] | 3.5µM*
O=C1Nc2cccnc2N(C(=O)CCl)c2ccccc21 | 1 | 2% | -20 | -1 | -5% | 13µM*
c1ccc(-c2[nH]ncc2-c2ccnc3ccccc23)nc1 | nt | nt | nt | -7 | nt | nt
Cc1ccsc1/C=N/Nc1nc(=O)[nH]nc1C | -71* | -3% | -5 | -7 | -18% | -21%
CC(C)c1ccc(Cn2cnc3c(cnn3C(C)(C)C)c2=O)cc1 | nt | nt | nt | nt | -10% | -1%
O=C(C1=C(c2ccccc2)C(=O)c2ccccc2C1=O)c1ccccc1 | -10 | nt | ? | -62* | -10% | -7%
COc1ccc(/[N+]([O-])=C/c2ccco2)cc1 | -24 | nt | -4 | nt | -7% | 56µM*
C[C@H]1[C@@H](OC(=O)NCc2ccc(Cl)cc2)CC[C@@]23CCCN2C(=O)CCC[C@@H]13 | -1 | nt | nt | nt | nt | nt
O=C1CCCC(=O)N1c1ccc(O)cc1 | -3 | -2% | 15 | 1 | -6% | 3%
CCNC(=O)[C@@H]1CCCN1C(=O)[C@H](CCCN=C(N)N)NC(=O)[C@H](CC(C)C)NC(=O)CNC(=O)[C@H](Cc1ccc(O)cc1)NC(=O)[C@H](CO)NC(=O)[C@H](Cc1c[nH]c2ccccc12)NC(=O)[C@H](Cc1cnc[nH]1)NC(=O)[C@@H]1CCC(=O)N1 | -3 | nt | nt | nt | nt | nt
COc1ccc(NC(=O)CN(C)CC(=O)c2c(C)[nH]c3ccccc23)cc1 | -1 | nt | -14 | nt | 0% | 22µM*
Fc1cccc(NC(=S)Nc2cccnc2)c1 | 0 | 0% | 0 | 3 | -7%[57.1 µM] | -67%
CCN(CC)CCNC(=O)C1c2cc(OC)c(OC)cc2C(=O)N2CCc3ccccc3C12 (centres undefined) | -4 | 4% | 2 | -1 | 2% | 35µM*
c1ccc(-n2cnc3cc(NCc4ccncc4)ccc32)cc1 | 3 | 1% | 2 | -42* | 9% | 15%
CN(C)c1ccc(C2CCc3ccccc3N2C(=O)c2ccccc2)cc1 (centres undefined) | nt | nt | nt | nt | 6% | 10%[0.0914 µM]
Cc1c(C(=O)c2ccc(Cl)c([N+](=O)[O-])c2)c2ccccn2c1CCC#N | 0 | -3% | 2 | -5 | -2%[57.1 µM] | -15%[57.1 µM]
Cc1c(C(=O)c2ccc(F)cc2F)c2ccccn2c1CCC#N | -4 | -1% | 6 | -40* | -6% | -10%
COc1cc2c(cc1OC)C(C(=O)NC1CC1)C1c3ccccc3CCN1C2=O (centres undefined) | -5 | nt | 0 | nt | 0% | 1%
CCOc1ccc(C2/C(=C(\O)c3ccc4c(c3)OCCO4)C(=O)C(=O)N2CCCN2CCOCC2)cc1 (centres undefined) | 2 | 6% | 2 | nt | -13% | ?
O=[N+]([O-])c1ccc(N/N=C/c2ccc(O)c(O)c2O)c(S(=O)(=O)N2CCOCC2)c1 | -21 | 4% | -1 | -59* | 2%[57.1 µM] | -46%
O=C(c1ccc(-c2ccccc2)cc1)N1CCN(c2ncccn2)CC1 | -7 | 2% | 1 | -75* | -6% | -10%
